According to ChEMBL document CHEMBL3988442, “University of Dundee, Small-Polar-MMV Screening Library” (2021):

Tests used:
[1] = target: T1, Aspartate--tRNA(Asp/Asn) ligase (Mycobacterium tuberculosis (strain ATCC 25618 / H37Rv)) (UniProt P9WFW3); assay: Assay for Asp RNA synthetase-1 from Mycobacterium tuberculosis; format: functional; set-up: scale not given: direction of the effect not stated beside the values; conditions: 30 µM; note: in the data most compounds retested in dose-response had high values
T1 sequence (whole entry): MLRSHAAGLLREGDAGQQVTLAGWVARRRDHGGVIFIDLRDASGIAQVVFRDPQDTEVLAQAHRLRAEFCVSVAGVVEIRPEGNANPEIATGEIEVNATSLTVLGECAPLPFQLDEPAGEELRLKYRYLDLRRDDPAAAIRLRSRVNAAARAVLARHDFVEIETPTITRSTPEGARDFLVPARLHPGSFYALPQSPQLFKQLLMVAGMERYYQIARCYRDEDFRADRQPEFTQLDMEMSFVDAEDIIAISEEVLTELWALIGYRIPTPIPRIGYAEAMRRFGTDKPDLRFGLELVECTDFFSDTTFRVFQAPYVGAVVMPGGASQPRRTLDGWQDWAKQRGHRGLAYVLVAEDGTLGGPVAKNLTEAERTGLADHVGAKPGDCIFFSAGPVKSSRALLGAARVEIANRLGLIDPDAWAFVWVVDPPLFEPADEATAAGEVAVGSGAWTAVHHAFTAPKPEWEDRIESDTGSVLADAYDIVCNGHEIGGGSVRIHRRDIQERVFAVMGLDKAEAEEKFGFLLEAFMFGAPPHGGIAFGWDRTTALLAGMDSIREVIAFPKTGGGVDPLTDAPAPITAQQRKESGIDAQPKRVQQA

[2] = target: Shiga toxin 2 (Escherichia coli O157:H7) (UniProt P09385+P09386); assay: E. coli 0.157:H7 Shiga Toxin SOP - stx2 screening assay; format: functional; set-up: scale not given: direction of the effect not stated beside the values; conditions: 30 µM

Row | Compound | Percent Effect [1] | Percent Effect [2]
1 | N#Cc1ccc(CN2CCC(c3ccnn3CCO)CC2)cc1 | 1.21% | 23.2%
2 | Cn1ncc2c1C(COCC1CC1)CN(Cc1ccoc1)C2 (centres undefined) | -4.51% | -1.73%
3 | CC(C)c1nc2n(n1)CC(NCc1ncc(-c3ccccc3)o1)CC2 (centres undefined) | -5.88% | -9.35%
4 | O=C(c1ccccn1)N1Cc2nccn2CC(CN2CCOCC2)C1 (centres undefined) | 11.5% | -21.6%
5 | Cc1ccc(-c2nc(CNCC3CN(C)CCO3)cs2)o1 (centres undefined) | 1.27% | -23.7%
6 | Cn1cc(CCNC(=O)CCc2ccc3c(c2)OCO3)cn1 | 1.25% | 21.4%
7 | Cc1ccc(-c2nc(CN3CCn4c(nnc4C4CC4)C3)co2)cc1 | -1.28% | 10.1%
8 | Cc1ccccc1C1(CNc2nnc(C)c(C)c2C#N)CCOCC1 | 2.96% | 18.2%
9 | Cc1cc(C)n(C2CN(CC(=O)N(C)Cc3ccc(C)o3)C2)n1 | -0.898% | 0.889%
10 | CCS(=O)(=O)N1Cc2nccn2CC(COc2cccnc2)C1 (centres undefined) | -1.75% | -12.5%
11 | COc1ccc(CC(=O)N(C)Cc2nnc3ccccn23)cc1 | 2.36% | 2.4%
12 | CS(=O)(=O)CCC(=O)N1CCC2(CCCN(C3CCOCC3)C2=O)C1 (centres undefined) | 3.37% | -8.62%
13 | NCC1CN(c2nc(-c3ccccc3)nc3c2CCNCC3)CCO1 (centres undefined) | -0.798% | -22.2%
14 | CN(CC1COc2ccccc2O1)C(=O)NCCCn1cncn1 (centres undefined) | 1.57% | 21.4%
15 | CCN(CC)Cc1cn2c(n1)CN(C(=O)c1cc(C)on1)CC2 | 3.22% | 2.01%
16 | Cc1cnn(CC2CCCN2Cc2coc(-c3ccccc3)n2)c1 (centres undefined) | -5.72% | -30.1%
17 | O=C(CC1CC1)N1CCn2cc(Cn3cncn3)nc2C1 | 3.1% | -11.8%
18 | O=C(O)c1cc(NS(=O)(=O)c2cccc(Cl)c2F)ccc1Cl | 0.425% | 20.1%
19 | CN(C)Cc1nn(C)c2c1CCN(S(=O)(=O)c1cccs1)C2 | 3.37% | -17.1%

Row | Compound | Percent Effect [1] | Percent Effect [2]
20 | CS(=O)(=O)NCCNC(=O)C1(c2cccc(Cl)c2)CC1 | -2.17% | -2.54%
21 | CCn1cc(NC(=O)NCC(C)O)cn1 (centres undefined) | -3.08% | 3.43%
22 | Cc1nn(C)c(Cl)c1C1CCCN1CCc1ccccn1 (centres undefined) | 1.79% | -0.4%
23 | Cc1ncccc1CNCC1CCN(CC(O)c2ccccc2)CC1 (centres undefined) | 0.218% | -34.9%
24 | CC(C)N1CCCC2(CCN(C(=O)CCCn3cncn3)C2)C1=O (centres undefined) | -0.717% | 11.1%
25 | CN1CCOC(CNCCc2ccccn2)C1 (centres undefined) | -3.97% | -10.7%
26 | Cc1cc(C)n(CC2CCCN2C(=O)CCCNc2ncccn2)n1 (centres undefined) | -2.92% | 26.1%
27 | O=C(NCc1ccccc1)c1nnc2ccc(N3CCOCC3)cc2n1 | -1.02% | -21.5%
28 | CCOc1ncccc1NC(=O)NC1CCCN(c2ncccn2)C1 (centres undefined) | 0.879% | -17.5%
29 | Cc1nc(C2(NCC(=O)NCCc3cccs3)CCCC2)no1 | -3.06% | 8.44%
30 | NC(=O)C1CCN(C(=O)CCn2ccc3cc(Br)ccc32)CC1 | 0.306% | 12.4%
31 | C[C@@H]1CN(C(=O)c2ccc(C#N)nc2)CC[C@@]1(O)C1CCOCC1 | -2.71% | -2.97%
32 | Cc1cccc(C)c1OCCC(=O)N1CCC(c2nncn2C)CC1 | -2.43% | -9.22%
33 | Cn1nc(C(=O)NCc2ccccn2)c2c1CCS(=O)(=O)C2 | -0.726% | -22.4%
34 | CC(C)n1ccnc1CN1CCCN(C(=O)COC2CCCC2)CC1 | -1.67% | -3.07%
35 | N#Cc1cn(C2CC2)c(=O)n(CC(O)c2ccccc2F)c1=O (centres undefined) | 0.3% | 14.2%
36 | O=C(Nc1ccccn1)C1=NN(c2ccccc2)C(=O)CN1 | 0.657% | -27.9%
37 | CO[C@H]1CCN(S(=O)(=O)c2cn(C)cn2)[C@H]1Cc1cnn(C)c1 | 7.16% | 5.54%
